The values that follow come from PubChem BioAssay (NCI).

Structures are written as SMILES. The panel holds about 83,000 compounds, 20% with a hit somewhere; the sample as a whole holds those more often.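 Cells were grown in 96-well plates and exposed to the test compound at a single concentration for 48 hours; results are reported as percent growth, with values below 10 considered active.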 Unmarked numbers belong to inactive results. Active and inactive are the calls of the source.

Some test systems named below: DU-145 prostate; K-562 leukemia; MALME-3M melanoma; MDA-MB-231 breast; RXF 393 renal; SF-268 CNS; SF-295 CNS; SF-539 CNS; UACC-257 melanoma; M14 melanoma; HCT-15 colon; HT29 colon; SNB-75 CNS; SNB-19 CNS; U251 CNS; PC-3 prostate; SK-MEL-5 melanoma; UACC-62 melanoma; LOX IMVI melanoma; SK-MEL-28 melanoma.
Test in all cases: NCI-60 one-dose screen, 48 h (100 = growth as untreated, 0 = no growth, -100 = all killed)
What all share (settings): 10 µM unless noted

Turning to `C[C@H](NC(=O)c1snnc1C1CC1)c1c(F)cccc1Cl`, the growth was 127% in the test with DU-145 prostate; 115% in the test on K-562 leukemia; 119% in the test with MALME-3M melanoma; 105% with MDA-MB-231 breast; -22.6% (active) in the test on RXF 393 renal; 114% with SF-268 CNS. Besides, the growth in the test with SF-295 CNS is 96.8%; in the test with SF-539 CNS, 96.6%; with UACC-257 melanoma it was 115%; in the test on M14 melanoma, 116%; with HCT-15 colon, 93.9%; in the test with HT29 colon, 119%. The growth with SNB-75 CNS was 95.1%; in the test with SNB-19 CNS, 142%; with U251 CNS, 90%; in the test on PC-3 prostate it was 98.9%; in the test with SK-MEL-5 melanoma it was 98.2%; with UACC-62 melanoma, 87.8%. Moreover, the results for the growth in the test with LOX IMVI melanoma and in the test on SK-MEL-28 melanoma were 93.9% and 110%, respectively.

Consider `C=C(COC(C)=O)[C@H]1CC/C(C)=C/CC/C(C)=C/CC[C@@]2(C)O[C@H]2C1`, for which the growth with DU-145 prostate is 109%; with K-562 leukemia, 100%; in the test with MALME-3M melanoma it was 93.5%; in the test on MDA-MB-231 breast, 107%; in the test with RXF 393 renal, 112%; in the test with SF-268 CNS it was 97.2%. Further, the growth in the test on SF-295 CNS was 110%; in the test with SF-539 CNS, 114%; with UACC-257 melanoma, 100%; with M14 melanoma it was 106%; in the test on HCT-15 colon, 96%; in the test on HT29 colon, 108%. In addition, the growth with SNB-75 CNS was 109%; in the test with SNB-19 CNS it was 106%; in the test with U251 CNS it was 98.3%; in the test with PC-3 prostate it was 129%; in the test with SK-MEL-5 melanoma it was 108%; with UACC-62 melanoma, 99.6%. The growth with LOX IMVI melanoma was 94.6%; in the test on SK-MEL-28 melanoma, 104%.

For `CNC1=C([N+](=O)[O-])C(c2ccccc2O)C(C#N)=C(c2cccs2)O1` (stereo not given), the growth in the test with DU-145 prostate is 103%; in the test with K-562 leukemia, 63.8%; in the test on MALME-3M melanoma it was 52.8%; in the test with MDA-MB-231 breast, 93.8%; with RXF 393 renal it was 89.7%; in the test on SF-268 CNS it was 96.3%. For the same compound, the growth in the test on SF-295 CNS was 102%; in the test with SF-539 CNS it was 95.6%; in the test on UACC-257 melanoma, 78.3%; with M14 melanoma, 93.4%; with HCT-15 colon it was 88.5%; with HT29 colon, 105%. Also, the growth with SNB-75 CNS is 84.2%; with SNB-19 CNS it was 102%; in the test with U251 CNS, 91.5%; with PC-3 prostate it was 97.7%; in the test on SK-MEL-5 melanoma, 97%; with UACC-62 melanoma it was 89.3%. In addition, the growth in the test on LOX IMVI melanoma is 87.3%; in the test with SK-MEL-28 melanoma, 93.3%.

Take `CC(CN1CCN(CC(C)Nc2ccnc3cc(Cl)ccc23)CC1)Nc1ccnc2cc(Cl)ccc12` (stereo not given): the growth in the test on DU-145 prostate was 30%; with K-562 leukemia, -21.9% (active); in the test with MALME-3M melanoma, -55.5% (active); with MDA-MB-231 breast, -19% (active); with RXF 393 renal it was -69.4% (active); in the test on SF-268 CNS, 16.7%. Moreover, the growth in the test on SF-295 CNS was -48.2% (active); in the test on SF-539 CNS, -82.4% (active); in the test on UACC-257 melanoma, -61.4% (active); with M14 melanoma, -88% (active); in the test with HCT-15 colon, -1.75% (active); in the test with HT29 colon it was -19.7% (active). The growth in the test on SNB-75 CNS is -26.8% (active); in the test with SNB-19 CNS, 31.6%; in the test with U251 CNS, 0.467% (active); in the test with PC-3 prostate, 26.2%; in the test on SK-MEL-5 melanoma it was -97.6% (active); in the test on UACC-62 melanoma, -62.7% (active). Besides, the values for the growth in the test on LOX IMVI melanoma and in the test on SK-MEL-28 melanoma were -86.1% (active) and -91.4% (active), respectively.

For the compound `O=C1C(Cl)=C(Nc2cccc3ccccc23)C(=O)c2ccccc21`, the growth is 111% with DU-145 prostate; 26.6% in the test with K-562 leukemia; 53.4% in the test with MALME-3M melanoma; 57.5% in the test with MDA-MB-231 breast; 120% with RXF 393 renal; 85.5% in the test on SF-268 CNS. Moreover, the growth is 95.1% in the test on SF-295 CNS; 107% with SF-539 CNS; 74.7% with UACC-257 melanoma; 87.8% with M14 melanoma; 70% in the test on HCT-15 colon; 90.3% in the test with HT29 colon. Also, the growth in the test on SNB-75 CNS was 81.6%; in the test with SNB-19 CNS it was 92.6%; in the test with U251 CNS it was 75.6%; in the test with PC-3 prostate, 43%; in the test on SK-MEL-5 melanoma it was 60.9%; with UACC-62 melanoma, 55.1%. Moreover, the growth with LOX IMVI melanoma was 32.7%; in the test with SK-MEL-28 melanoma it was 91.4%.

`CC1=C(O)C(=O)CC1`: the growth is 112% in the test on DU-145 prostate; 106% in the test on K-562 leukemia; 104% with MALME-3M melanoma; 108% with MDA-MB-231 breast; 102% in the test on RXF 393 renal; 110% in the test with SF-268 CNS. Also, the growth with SF-295 CNS is 94.9%; in the test on SF-539 CNS it was 111%; in the test on UACC-257 melanoma it was 97.4%; with M14 melanoma it was 105%; in the test with HCT-15 colon it was 108%; in the test on HT29 colon it was 101%. The growth in the test with SNB-75 CNS was 97.9%; with SNB-19 CNS it was 101%; in the test on U251 CNS it was 100%; in the test with PC-3 prostate, 80.9%; with SK-MEL-5 melanoma, 99.5%; in the test on UACC-62 melanoma it was 110%. In addition, the growth was 99.7% in the test with LOX IMVI melanoma and 100% in the test with SK-MEL-28 melanoma.

As to `C=C[C@H]1CCC/C=C/[C@@H]2C[C@H](O)C[C@H]2[C@H](O)/C=C/C(=O)O1`, the growth in the test with DU-145 prostate was 5.86% (active); with K-562 leukemia, 9.93% (active); in the test on MALME-3M melanoma, -46.4% (active); in the test on MDA-MB-231 breast it was -74% (active); in the test with RXF 393 renal, -15.2% (active); with SF-268 CNS it was 7.6% (active). Besides, the growth is 17.2% in the test with SF-295 CNS; 35.2% in the test with SF-539 CNS; 4.69% (active) with UACC-257 melanoma; -10.6% (active) in the test on M14 melanoma; 5.82% (active) in the test with HCT-15 colon; -51.5% (active) in the test with HT29 colon. In addition, the growth in the test with SNB-75 CNS is 25.8%; in the test with SNB-19 CNS, 22.3%; in the test on U251 CNS, 14.6%; in the test on PC-3 prostate, 15.1%; with SK-MEL-5 melanoma it was -77.7% (active); with UACC-62 melanoma, 5.56% (active). Besides, the growth in the test with LOX IMVI melanoma is -99.1% (active); in the test on SK-MEL-28 melanoma, 7.46% (active).

`CC1(C)OC2OC3C(CN)OC(c4ccccc4)OC3C2O1` (stereo not given): the growth with DU-145 prostate was 108%; with K-562 leukemia, 104%; with MALME-3M melanoma, 120%; in the test on MDA-MB-231 breast, 101%; in the test on RXF 393 renal it was 122%; in the test on SF-268 CNS it was 93.2%. The growth with SF-295 CNS is 123%; in the test on SF-539 CNS, 106%; in the test on UACC-257 melanoma, 105%; in the test on M14 melanoma, 120%; with HCT-15 colon, 125%; in the test with HT29 colon, 106%. Also, the growth is 92.4% in the test on SNB-75 CNS; 110% in the test on SNB-19 CNS; 104% in the test on U251 CNS; 97.1% in the test with PC-3 prostate; 106% in the test with SK-MEL-5 melanoma; 105% with UACC-62 melanoma. The values for the growth in the test with LOX IMVI melanoma and with SK-MEL-28 melanoma were 97.9% and 114%, respectively.
